The source of these data is PubChem BioAssay (NCI).

The panel holds about 83,000 compounds, 20% with a hit somewhere; the sample as a whole holds those more often.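 A percent growth of 40 corresponds to 60% growth inhibition; 0 means no net growth; -100 means all cells died. Active threshold: below 10.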 Unmarked numbers belong to inactive results. Active and inactive are the calls of the source.

Common to all, as to assay: NCI-60 one-dose screen, 48 h (100 = growth as untreated, 0 = no growth, -100 = all killed)
The test system of one experiment is NCI-H23 lung. The settings on record: 10 µM unless noted.
The test system of the next experiment is NCI-H226 lung. The settings on record: 10 µM unless noted.
Another experiment concerns NCI-H322M lung. Conditions: 10 µM unless noted.
For the next experiment, the system named is NCI-H460 lung. Conditions: 10 µM unless noted.
A further experiment concerns HOP-92 NSCLC. Conditions: 10 µM.
The next experiment deals with NCI-H522 lung. Conditions: 10 µM.
The subject of another experiment is A549/ATCC NSCLC. The settings on record: 10 µM unless noted.
Another experiment relates to 786-0 renal. Conditions: 10 µM unless noted.
The test system of another experiment is COLO 205 colon. Conditions: 10 µM unless noted.

For the compound `COc1ccc(-c2nc(SCC(C)C)nc(Nc3ccccc3)c2C#N)cc1`, the growth in the experiment with NCI-H23 lung is 86.3%; in the experiment with NCI-H226 lung, 83%; with NCI-H322M lung, 70.8%; in the experiment on NCI-H460 lung it was 18.7%; with HOP-92 NSCLC, 88%; in the experiment with NCI-H522 lung it was 88.3%. In addition, the growth is 48% in the experiment with A549/ATCC NSCLC and 51.9% in the experiment with 786-0 renal.
Regarding `COc1cc(OC)c(NC(=O)n2ncc3cc(Nc4ncnc5ccccc45)ccc32)cc1Cl`, the growth in the experiment on NCI-H23 lung was 97.5%; with NCI-H226 lung, 104%; with NCI-H322M lung it was 14.1%; in the experiment on NCI-H460 lung, 108%; with HOP-92 NSCLC, 87.3%; in the experiment with NCI-H522 lung, 72.1%. Moreover, the growth was 80.3% in the experiment on A549/ATCC NSCLC and 73.1% in the experiment on 786-0 renal.
In the case of `Cc1nc(NC(=O)NC2CCCCC2)sc1C(=O)NN`, the growth was 101% in the experiment with NCI-H23 lung; 103% with NCI-H226 lung; 101% in the experiment with NCI-H322M lung; 112% with NCI-H460 lung; -17.1% (active) in the experiment with HOP-92 NSCLC; 0.452% (active) in the experiment on NCI-H522 lung. Further, the growth is 102% with A549/ATCC NSCLC, 113% with 786-0 renal and 119% with COLO 205 colon.
On to `CC1=C[C@@H]2c3c(c(O)c(O)c4oc5cc(O)cc(O)c5c(=O)c34)[C@@H](c3cc(O)c(O)c4oc5cc(O)cc(O)c5c(=O)c34)[C@@H]2C(C)(C)C1`, for which the growth is -20.3% (active) in the experiment with NCI-H23 lung; 8.46% (active) in the experiment on NCI-H226 lung; 16.9% in the experiment with NCI-H322M lung; -28.3% (active) in the experiment with NCI-H460 lung; -15% (active) in the experiment with HOP-92 NSCLC; -60.8% (active) with NCI-H522 lung. Also, the growth is 9.43% (active) in the experiment with A549/ATCC NSCLC and -40.3% (active) in the experiment on 786-0 renal.
In the case of `CCCCCCCCC1OC1CCCCCCCC(=O)O` (stereo not given), the growth is 100% in the experiment with NCI-H23 lung; 92% in the experiment with NCI-H226 lung; 102% with NCI-H322M lung; 99.1% in the experiment with NCI-H460 lung; 87.8% in the experiment on HOP-92 NSCLC; 97.7% with NCI-H522 lung. Besides, the growth in the experiment on A549/ATCC NSCLC was 91.9%; in the experiment with 786-0 renal, 100%.
On to `O=S(=O)(O)c1ccc2c(c1)Sc1cc(S(=O)(=O)O)ccc1O2`, for which the growth with NCI-H23 lung is 109%; with NCI-H226 lung it was 118%; with NCI-H322M lung it was 118%; in the experiment with NCI-H460 lung, 118%; in the experiment with HOP-92 NSCLC, 98.5%; with NCI-H522 lung, 107%. Besides, the growth in the experiment on A549/ATCC NSCLC is 99.5%; in the experiment on 786-0 renal, 108%.
As to `COc1cc(-c2c3c(cn2CCN2CCCCC2)-c2oncc2CC3)cc(OC)c1OC`, the growth is 98.6% in the experiment with NCI-H23 lung; 90.2% with NCI-H226 lung; 110% in the experiment on NCI-H322M lung; 101% in the experiment on NCI-H460 lung; 81.8% in the experiment with HOP-92 NSCLC; 90.9% with NCI-H522 lung. For the same compound, the growth is 101% in the experiment with A549/ATCC NSCLC, 105% with 786-0 renal and 103% in the experiment with COLO 205 colon.
Regarding `Cc1ccc(OCCn2ccc(=O)n(CCOc3ccc(Cl)cc3C(=O)c3cc(C)cc(C)c3)c2=O)cc1`, the growth was 54.4% with NCI-H23 lung; 62.9% with NCI-H226 lung; 84.1% with NCI-H322M lung; 37.2% with NCI-H460 lung; 45.9% in the experiment on HOP-92 NSCLC; 23.3% in the experiment with NCI-H522 lung. The growth in the experiment on A549/ATCC NSCLC is 41.7%; with 786-0 renal, 57.4%.
Turning to `COc1ccc(C(=O)CN2C(=O)NC(c3ccccc3)(c3ccccc3)C2=O)cc1`, the growth is 103% in the experiment with NCI-H23 lung; 93.2% in the experiment on NCI-H226 lung; 110% with NCI-H322M lung; 102% with NCI-H460 lung; 71.5% in the experiment on HOP-92 NSCLC; 96.5% in the experiment on NCI-H522 lung. For the same compound, the growth in the experiment on A549/ATCC NSCLC is 103%; in the experiment with 786-0 renal, 109%; in the experiment with COLO 205 colon it was 115%.
In the case of `COC(=O)Nc1nc2ccc(C(=O)c3ccccc3N(C)C3COC3)cc2[nH]1`, the growth in the experiment on NCI-H23 lung was 54.4%; with NCI-H226 lung, 49.6%; in the experiment on NCI-H322M lung it was 49.5%; with NCI-H460 lung, 13.5%; in the experiment on HOP-92 NSCLC it was 41.1%; in the experiment with NCI-H522 lung, 13.1%. Besides, the results for the growth in the experiment with A549/ATCC NSCLC and in the experiment on 786-0 renal were 42.4% and 34.4%, respectively.
As to `COc1cc(-c2cc3cnccc3c3nc(N)c4ccncc4c23)cc(OC)c1OC`, the growth is 64.3% with NCI-H23 lung; 56.1% in the experiment with NCI-H226 lung; 58.7% with NCI-H322M lung; 54.9% in the experiment on NCI-H460 lung; -0.882% (active) in the experiment on HOP-92 NSCLC; 57.1% with NCI-H522 lung. In addition, the growth with A549/ATCC NSCLC was 42.5%; in the experiment on 786-0 renal, 24.8%.
As for `O=c1c(N=Nc2nccs2)c(-c2ccccc2)[nH]n1-c1nc(-c2ccccc2)cs1`, the growth in the experiment with NCI-H23 lung was 36.3%; in the experiment with NCI-H226 lung, 56.2%; in the experiment on NCI-H322M lung, 24.5%; with NCI-H460 lung, 22.5%; with HOP-92 NSCLC it was -8.96% (active); in the experiment on NCI-H522 lung, 20.9%. The growth was 36.3% in the experiment on A549/ATCC NSCLC and 43.7% with 786-0 renal.
Regarding `O=S(=O)(Cc1cccc2c(CS(=O)(=O)c3ccc(Cl)cc3)cccc12)c1ccc(Cl)cc1`, the growth is 98% in the experiment with NCI-H23 lung; 107% with NCI-H226 lung; 86.7% in the experiment with NCI-H322M lung; 72.4% with NCI-H460 lung; 97.1% in the experiment on HOP-92 NSCLC; 96.4% in the experiment on NCI-H522 lung. Besides, the growth with A549/ATCC NSCLC is 84.3%; with 786-0 renal it was 119%; with COLO 205 colon, 83%.
For `Nc1nc2c(c3cnccc13)C(c1ccc(Cl)c(Cl)c1)Cc1cnccc1-2` (stereo not given), the growth in the experiment on NCI-H23 lung was -37.6% (active); with NCI-H226 lung, -26% (active); in the experiment on NCI-H322M lung, -26.6% (active); in the experiment on NCI-H460 lung it was -29.6% (active); with HOP-92 NSCLC, -45% (active); in the experiment with NCI-H522 lung, -16.4% (active). The results for the growth in the experiment with A549/ATCC NSCLC and in the experiment on 786-0 renal were -24.7% (active) and -65.8% (active), respectively.
In the case of `O=C(O)/C(Br)=C/c1c[nH]c2ccc(Br)cc12`, the growth in the experiment with NCI-H23 lung is 99.6%; in the experiment on NCI-H226 lung it was 108%; in the experiment with NCI-H322M lung it was 116%; in the experiment on NCI-H460 lung, 122%; in the experiment on HOP-92 NSCLC, 174%; in the experiment on NCI-H522 lung it was 110%. Further, the growth in the experiment with A549/ATCC NSCLC was 117%; in the experiment on 786-0 renal it was 101%; in the experiment with COLO 205 colon, 156%.
